12-LOX inh: inhibitors of human 12S-lipoxygenase ALOX12; P18054; purified 12hLO, xylenol orange hydroperoxide absorbance; Potency, µM (top dose mostly 108 µM), actives largely listed as inhibitors; actives 1.1% (n = 580,000)
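Hydroperoxide product was detected by ferrous iron/xylenol orange as the 573 to 405 nm absorbance ratio. Arachidonic acid at 40 uM (final) was turned over for 30 min at room temperature by 150 nM human 12hLO, pH 7.0 Hepes buffer, after 15 min compound preincubation.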
G9a inh: G9a (human) methyltransferase inhibition. Q96KQ7. Potency, µM (top dose mostly 102 µM), hits mostly inhibitors. G9a H3K9 monomethylation, AlphaScreen, 2 h. actives 8.8% (n = 350,000); further: nearly all actives have a fitted effect of over 75% in size
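Signal arises when biotinylated H3K9 peptide, once monomethylated, bridges streptavidin donor and antibody-captured acceptor beads. Enzyme at 20 nM was preincubated 15 min with test compounds; peptide 500 nM and SAM 20 uM then reacted for 2 h.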
Sfp inh: blocks B. subtilis Sfp PPTase activity; Q9F4F7; Biochemical Sfp PPTase activity, qHTS; Potency, µM, most hits filed as inhibitors; actives 3.5% (n = 310,000);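 further: the enzyme is Sfp with the accession as filed and its product quenches rhodamine fluorescence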
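With Hepes-Na pH 7.6 buffer containing 10 mM MgCl2, Sfp (15 nM) modified BHQ-2-YbbR (12.5 uM) using rhodamine-CoA (5 uM). Two reads 30 minutes apart at 525/598 nm yielded each well's rate.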
Glioma ERSR ind: induces the endoplasmic reticulum stress response in human glioma cells; U87-MG GRP78 promoter luciferase reporter, 16 h; Potency, µM, actives largely listed as activators; actives 0.02% (n = 420,000); AID 602332; further: series mostly up to about 76 µM; nearly all actives have a fitted effect of over 35% in size
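Stably transfected U87-MG glioma cells carrying a GRP78-based luciferase sensor; 16 h compound incubation. Luminescence end-point read 10 min after Bright-Glo addition at room temperature.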
VDR inhibitor: blocks the human vitamin D receptor | actives 0.93% (n = 400,000) | P11473 | VDR-SRC2-3 peptide fluorescence polarization, 2 h | Potency, µM, hits mostly inhibitors
Target sequence (P11473 whole entry, looked up): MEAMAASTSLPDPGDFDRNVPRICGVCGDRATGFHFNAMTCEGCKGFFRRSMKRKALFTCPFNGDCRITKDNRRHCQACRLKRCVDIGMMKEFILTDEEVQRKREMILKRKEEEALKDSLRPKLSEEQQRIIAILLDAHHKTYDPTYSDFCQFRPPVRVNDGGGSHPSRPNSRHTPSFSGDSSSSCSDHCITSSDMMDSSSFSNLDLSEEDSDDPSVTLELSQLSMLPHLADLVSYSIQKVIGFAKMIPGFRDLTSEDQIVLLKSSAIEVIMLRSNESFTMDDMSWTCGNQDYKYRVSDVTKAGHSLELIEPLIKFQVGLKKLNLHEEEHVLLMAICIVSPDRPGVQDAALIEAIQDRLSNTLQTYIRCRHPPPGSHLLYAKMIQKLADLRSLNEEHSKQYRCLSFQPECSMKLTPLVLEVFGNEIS
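Reagent solutions, kept cold and dark, are dispensed first; compounds are then pinned in at 23 nl, plates briefly spun, and incubated 2 h at ambient temperature. Inhibition of VDR–SRC2-3 peptide binding is read by fluorescence polarization.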
Numbers stand for hits; – = inactive; ? = inconclusive; · = not tested or not shown; [ ] = remark or other dose. Many of the other results were omitted from the sample, so hits are more common in it than they were. The call rests on the fitted dose curve; in most records, active means well fitted curve in the direction sought with a large enough effect; inconclusive means small, poorly fitted or top-dose-only effect, or another doubt; inactive means no such curve, though single readings can be large; an effect the other way counts as inactive or inconclusive.

SMILES	12-LOX inh	G9a inh	Sfp inh	Glioma ERSR ind	VDR inhibitor
Cc1ccc(-c2n[nH]c(=S)n2/N=C/c2cccs2)cc1	?	1µM	–	–	–
CCC(NC(=O)Nc1cc(OC)ccc1OC)c1c(-n2cccc2)sc2c1CCN(CC)C2 (stereo unspecified)	?	14.1µM	·	–	–
COc1ccccc1CN1CCN(Cc2ccco2)CC1	?	45µM	?	–	–
CN1CCCC1CCNc1nccc(-c2cnn(-c3ccc(F)cc3)c2)n1 (stereo unspecified)	–	·	·	·	·
COc1ccc(CNc2ccnc(-c3ccc(C(=O)N(C)C)cc3)n2)c(OC)c1	?	–[0.501 µM]	–	–	–
Cc1ccc(S(=O)(=O)N(C)CCCC(=O)Nc2ccc(F)cc2)cc1	–	–	–	–	–
COc1ccc(CCNC(=O)CCCc2nnc3n(C)c(=O)c4sccc4n23)cc1OC	?	22.4µM	–	–	–
CC(=O)N(C)Cc1ccc(C(=O)CCl)cc1	–	?	79µM	–	–
CC1CC(C)(C)NC(=S)S1 (stereo unspecified)	?	8.9µM	50µM	–	–
COc1ccc(-c2cc3nc(C)c(CCC(=O)Nc4ccc5c(c4)OCO5)c(C)n3n2)c(OC)c1	–	·	·	·	·
CC(=O)Nc1ccc(NC(=O)CC2C(=O)NCCN2C(=O)CN2CCN(c3ncccn3)CC2)cc1 (stereo unspecified)	–	·	·	·	·
O=C(CSc1nnc(CNc2ccc(F)cc2)n1Cc1ccccc1)NCc1ccccc1	–	–	–	–	–
COCCn1nnnc1SCC(=O)c1ccccc1	–	–[2.33 µM]	50µM	–	–
CC(C)(C)CC(C)(C)NCC(=O)Nc1c2c(nc3ccccc13)CCC2	–	6.31µM	–	–	–
Cc1sc(NC(=O)CC2(CC(=O)O)CCCCC2)c(C(N)=O)c1-c1ccccc1	–	·	·	·	·
CC1=C(/C=C/C(C)=C/C=C/C(C)=C/C(=O)O)C(C)(C)CCC1O (stereo unspecified)	?	–	–	–	71µM
Cc1nc(N2CCN(C(=O)c3ccco3)CC2)c(C#N)c2c1CCCC2	–	–	–	–	–
CC(O)(c1ccc(F)c(F)c1)c1nc(/C=C/c2ccc(C(F)(F)F)cc2)cs1 (stereo unspecified)	35µM	·	·	–	·
Cc1cc(O)cc(=O)n1-c1ccc(OC(F)F)cc1	–	·	·	·	·
COc1ccc(C2/C(=C(\O)c3ccc(OC)c(Cl)c3)C(=O)C(=O)N2CCN(C)C)cc1 (stereo unspecified)	?	79µM	–	–	–
CC(NC(=O)CCc1c[nH]c2ccccc12)c1cccc(Cl)c1 (stereo unspecified)	–	·	·	·	·
Cc1cc(C)c(S(=O)(=O)N2CCN(C(=O)N(C)C)CC2)c(C)c1	–	·	7.1µM	–	–
O=C(COC(=O)Cn1cnc2ccccc21)Nc1cccc(F)c1	–	·	·	·	·
COc1cccc(N2CCN(C(=O)c3ccc(N4CC5CC(C4)[C@H]4CCCC(=O)N4C5)nc3)CC2)c1 (stereo partly specified)	–	·	·	·	·
COc1cc(NC(=S)Nc2cccc(Cl)c2Cl)c(OC)cc1Cl	–	?	50µM	–	–
SMILES	12-LOX inh	G9a inh	Sfp inh	Glioma ERSR ind	VDR inhibitor
CCS(=O)(=O)N1CCCN(c2ccc(=O)n(-c3ccccc3)n2)CC1	–	·	·	·	·
CCOc1cccc(NC(=O)CSc2ncc(-c3ccccc3)[nH]2)c1	–	10µM	·	–	–
COc1ccc(OC)c(CN2CCN(C(=O)c3ccc(F)cc3)CC2)c1	?	31.6µM	–	–	–
CC1(C)CSC(=NCCc2ccccc2)N1C(=O)c1ccc(C#N)cc1	–	2.8µM	?	–	–
COc1ccc(S(=O)(=O)N2CCN(C(=O)NC3CCCC3)CC2)cc1OC	–	·	·	·	·
COCCCNc1oc(-c2ccc(COc3ccccc3C)o2)nc1C#N	–	10µM	·	–	–

Source: PubChem BioAssay (National Center for Advancing Translational Sciences (NCATS))
